Activity calls are given as the source filed them.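 How the source made its calls: active means high combined rank on largest and smallest cell-count-weighted shift across three tests, rank score above 45, floors 50 and 25 (some results past the limit were not filed as active); inactive means the rest.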
Test: LNCaP granularity increase inducers, single-point recheck – cell-based, side scatter shift, flow cytometry, confirmation (AID 1069);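 further: LNCaP human prostate cancer cells in low-serum medium with charcoal-stripped FBS; percent of cells with raised granularity gated so DMSO controls show 10%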
Conditions: LNCaP differentiation, 4 d, stronger effect = higher value

Question: What does the source list for `Cc1cc(=O)c2ccccc2[nH]1`?
Answer: side scatter shift (at 100 µM): 11.2% (inactive); side scatter shift (side scatter shift, at 10 µM): 2.3%

Question: For `CCOc1ccccc1NC(=O)c1nc[nH]c1C(=O)Nc1ccccc1OCC`, which side scatter shift (at 100 µM) is on record?
Answer: Its side scatter shift is 40% (inactive).

Question: What about the side scatter shift (side scatter shift, at 10 µM) of the same molecule?
Answer: The side scatter shift was 6.05%.

Question: For `CCCN(CCC)CCNC(=O)C1CCN(Cc2nc(-c3ccc(Cl)cc3)oc2C)CC1`, which side scatter shift (at 100 µM) is on record?
Answer: The side scatter shift was 76.4% (active).

Question: What about the side scatter shift (side scatter shift, at 10 µM) of the same molecule?
Answer: The side scatter shift was 74%.

Question: What does the source list for `CN(C)CCCN1c2ccccc2CCc2ccc(Cl)cc21`?
Answer: side scatter shift (at 100 µM): 20.9% (active); side scatter shift (side scatter shift, at 10 µM): 48.4%

Question: For `CCN(CC)CCNC(=O)c1cc2c(-c3ccc(Cl)cc3)nn(C)c2s1`, which side scatter shift (at 100 µM) is on record?
Answer: The side scatter shift was 24% (inactive).

Question: What about the side scatter shift (side scatter shift, at 10 µM) of the same molecule?
Answer: Its side scatter shift is 64.8%.

Question: For `CCN(CC)CCNC(=O)c1ccc(N2CCCCC2)c(NS(=O)(=O)c2ccc(C)cc2)c1`, which side scatter shift (at 100 µM) is on record?
Answer: The side scatter shift was 17.6% (inactive).

Question: What about the side scatter shift (side scatter shift, at 10 µM) of the same molecule?
Answer: Its side scatter shift is 38.6%.

Question: Which results are given for `COc1ccc(-c2cc(-c3ccc(F)cc3)nc(N3CCN(C)CC3)n2)cc1`?
Answer: side scatter shift (at 100 µM): 33.3% (inactive); side scatter shift (side scatter shift, at 10 µM): 14.8%

Question: Which side scatter shift (at 100 µM) does the source give for `CC(C)Cc1nc2oc3c(N4CCN(CCO)CC4)ncnc3c2c2c1CCCC2` here?
Answer: The side scatter shift was 33.3% (inactive).

Question: And the side scatter shift (side scatter shift, at 10 µM)?
Answer: The side scatter shift was 5.25%.

Question: Which side scatter shift (at 100 µM) does the source give for `O=C(NCCc1c[nH]c2ccccc12)C(F)(F)C(F)F` here?
Answer: The side scatter shift was 9% (inactive).

Question: And the side scatter shift (side scatter shift, at 10 µM)?
Answer: Its side scatter shift is 5.05%.

Question: For `O=C(CSc1nc2c(c(=O)n1-c1ccc(F)cc1)SCC2)NCC1CCCO1` (configuration not stated), which side scatter shift (at 100 µM) is on record?
Answer: The side scatter shift was 19.8% (inactive).

Question: And the side scatter shift (side scatter shift, at 10 µM)?
Answer: Its side scatter shift is 3.9%.

Question: Which results are given for `Cc1oc(-c2ccc(Cl)cc2)nc1CN1CCC(C(=O)NCCCN2CCCC2=O)CC1`?
Answer: side scatter shift (at 100 µM): 11.8% (inactive); side scatter shift (side scatter shift, at 10 µM): 1.8%
